Reference: PubChem BioAssay AID588689 (Southern Research Specialized Biocontainment Screening …, 2011)
Among all 340,000 compounds or so, about 1,000 (0.29%) were called active. Cut-off read from the data, not from the text of the source: inconclusive = inhibition above about 29% without an active follow-up result; inactive = below that. Only a sample is shown. Measured potencies and affinities stand elsewhere.

Biological target: Genome polyprotein (Dengue virus type 2 (strain 16681-PDK53)) (UniProt P29991)
Assay: Dengue-2 NS5 methyltransferase inhibitors, primary screen, biochemical, confirmation dose response (AID 588689)
Settings: Dengue-2 NS5 methyltransferase capping enzyme assay, at 25 µM, stronger effect = higher value
[1] = measured here: pilot screen replicate inhibition

Row | SMILES | inhibition | inhibition [1]
1 | COc1ccc(NS(=O)(=O)c2cc(NC(=O)C3CC3)ccc2N2CCOCC2)cc1 | 0% (inactive) | 
2 | Cn1cnc([N+](=O)[O-])c1SCC(=O)NN | 1.55% (inactive) | 
3 | COc1ccc([N+](=O)[O-])cc1N(CC(=O)NC1CCCCC1)S(C)(=O)=O | 1.47% (inactive) | 
4 | COc1cccc(CN2CC(C(=O)NCCOc3ccccc3F)CCC2=O)c1 (stereo not drawn) | -4.36% (inactive) | 
5 | O=C1Cc2cc(S(=O)(=O)N3CCNCC3)ccc2N1 | 0.77% (inactive) | 
6 | O=C(c1cccc(S(=O)(=O)N2CCN(c3ccc(F)cc3)CC2)c1)N1CCCC1 | -6.98% (inactive) | 
7 | CCc1nc2sc(C)c(C)c2c(=O)n1CCO | -0.54% (inactive) | 
8 | O=C(Oc1ccc(NC2=C(Cl)C(=O)c3ccccc3C2=O)cc1)c1ccc([N+](=O)[O-])cc1 | 11.5% (inactive) | 
9 | N/C(=N\S(=O)(=O)c1ccccc1)c1ccc([N+](=O)[O-])cc1 | -9.13% (inactive) | 
10 | CC(=O)c1cc2c(cc1F)C(C)(C)CCC2(C)C | 5.57% (inactive) | 
11 | COc1c2ccoc2cc2oc(C)cc(=O)c12 | -4.89% (inactive) | 
12 | COc1c2occc2c(OC)c2c(=O)cc(C)oc12 | -2.99% (inactive) | 
13 | Cc1ccc(CC2SC(N)=NC2=O)cc1 (stereo not drawn) | 0% (inactive) | 
14 | CC(C)(C)NC(=O)NC(=O)CN1CCN(c2ccc(O)cc2)CC1 | 1.52% (inactive) | 
15 | Cc1cc(N)n(-c2ccc(Cl)cc2)n1 | -6.66% (inactive) | 
16 | Cc1ccc(-n2c3nc(=O)[nH]c(=O)c-3cc3c(C)nn(-c4ccccc4)c32)c(C)c1 | 4.54% (inactive) | 
17 | Cc1ccc(C)c(-n2c3nc(=O)n(C)c(=O)c-3cc3ccccc32)c1 | 0% (inactive) | 
18 | Cc1ccc(-n2c(C)nn(Cc3ccc([N+](=O)[O-])cc3)c2=O)cc1 | -7.53% (inactive) | 
19 | Cc1cccc(-n2cc(-c3ccc([N+](=O)[O-])cc3)[nH]c2=S)c1 | -5.13% (inactive) | 
20 | Cc1ccc(-n2cc3ccc([N+](=O)[O-])cc3n2)cc1 | -5.66% (inactive) | 
21 | Cc1ccc(S(=O)(=O)n2cnc3cc([N+](=O)[O-])ccc32)cc1C | 0.8% (inactive) | 
22 | Cc1cccc(-n2cnc3cc([N+](=O)[O-])ccc32)c1 | 0% (inactive) | 
23 | Cn1c2nc(=O)[nH]c(=O)c-2cc2ccccc21 | -2.42% (inactive) | 

Row | SMILES | inhibition | inhibition [1]
24 | O=S(=O)(c1ccc(Cl)cc1)N1CCN(CCc2ccncc2)CC1 | -1.66% (inactive) | 
25 | Cc1cccc(C(C)C)c1NC(=O)COC(=O)CNS(=O)(=O)c1ccccc1 | 0% (inactive) | 
26 | O=C1NC2=C(C(=O)CCC2)C(c2ccc3ncccc3c2)N1 (stereo not drawn) | 0% (inactive) | 
27 | C[C@H](CO)N1C[C@H](C)[C@@H](CN(C)C(=O)Nc2cc(F)ccc2F)Oc2ncc(-c3cccc(F)c3)cc2C1=O | 0.58% (inactive) | 
28 | O=C1C=C(c2ccc(C(=O)O)cc2)C[C@@H](c2ccc3c(c2)OCO3)C1 | 0.83% (inactive) | 
29 | O=C(Cn1c(C(F)(F)F)nc2ccccc21)Nc1ccccc1N1CCOCC1 | 0.69% (inactive) | 
30 | Cc1cc(-c2ccco2)n(CC(=O)NCCCc2ccccc2)n1 | -4.87% (inactive) | 
31 | N#Cc1c(-c2ccccc2)nc(SCc2cccc(Cl)c2)[nH]c1=O | 19.5% (inactive) | 
32 | COC(=O)c1cccc(CSc2nc(-c3ccccc3)c(C#N)c(=O)[nH]2)c1 | 11.1% (inactive) | 
33 | O=C(CCC(=O)N1CCCC(Nc2ccccc2)C1)c1ccc(F)cc1 (stereo not drawn) | 2.72% (inactive) | 
34 | COCCOC(=O)c1sc2nc[nH]c(=O)c2c1C | -12.3% (inactive) | 
35 | Cc1ccc(S(=O)(=O)N2CCN(Cc3cccnc3)CC2)cc1 | 2.57% (inactive) | 
36 | CC(=O)Nc1ccc(S(=O)(=O)N(C)CC(=O)OC(C)C(=O)NC2CCCCC2)cc1 (stereo not drawn) | -5.07% (inactive) | 
37 | COc1cccc(C(C[N+](=O)[O-])c2c(C)[nH]n(-c3ccccc3)c2=O)c1 (stereo not drawn) | 8.91% (inactive) | 
38 | Cc1[nH]n(-c2ccccc2)c(=O)c1C(C[N+](=O)[O-])c1ccccc1Cl (stereo not drawn) | -8.87% (inactive) | 
39 | Cc1c(C(c2cccc([N+](=O)[O-])c2O)c2c(C)n(C)n(-c3ccccc3)c2=O)c(=O)n(-c2ccccc2)n1C | -5.62% (inactive) | 
40 | Cc1[nH][nH]c(=O)c1C(c1ccccc1[N+](=O)[O-])C(C#N)C#N (stereo not drawn) | -2.95% (inactive) | 
41 | Cc1[nH][nH]c(=O)c1[C@@H](c1ccccc1[N+](=O)[O-])C(C#N)C#N | 14.4% (inactive) | 
42 | COc1ccccc1N=Nc1c(C)[nH]n(-c2ccccc2)c1=O | 1.98% (inactive) | -4.55%
43 | S=C(Nc1ccccc1Cl)NC1CCCCCC1 | -2.33% (inactive) | 
44 | Cc1nnc(SCC(=O)Nc2nsc(-c3ccc(Cl)cc3)n2)s1 | 2.61% (inactive) | 
45 | CCOc1ccc(S(=O)(=O)N2CCN(S(=O)(=O)c3ccc(C(C)=O)cc3)CC2)cc1 | -2.49% (inactive) | 
46 | CC1CN(CCc2ccccc2)C(C)C/C1=N/O (stereo not drawn) | -3.09% (inactive) | 

Row | SMILES | inhibition | inhibition [1]
47 | Cc1c(Cl)cccc1NC(=S)N(Cc1cccnc1)Cc1ccccc1Cl | -4.52% (inactive) | 
48 | O=C(NCCS(=O)(=O)NCc1cccs1)c1ccccc1 | 0% (inactive) | 
49 | COc1ccc(C(=O)c2ccccc2C(=O)c2ccccc2)cc1 | -0.81% (inactive) | 
50 | COC(=O)C1=C(C)NC(=O)/C1=C\c1cc(C)n(-c2ccccc2F)c1C | 5.5% (inactive) | 
51 | Cc1cc(/C=C2/C(=O)NN(c3ccccc3)C2=O)c(C)n1-c1cccc(O)c1 | 6.37% (inactive) | 
52 | Cc1cc(/C=C2/C(=O)NN(c3ccccc3)C2=O)c(C)n1-c1ccc(O)cc1 | 5.82% (inactive) | 
53 | COC(=O)C1=C(C)NC(=O)/C1=C\c1cc(C)n(-c2ccccc2)c1C | 5.15% (inactive) | 
54 | Cc1nc(SCC(=O)N2CC(=O)Nc3ccccc32)nc(C)c1C | 2.34% (inactive) | 
55 | Cc1ccc(CS(=O)Cc2ccc(C(=O)NCc3ccc4c(c3)OCO4)o2)cc1 (stereo not drawn) | -13.8% (inactive) | 
56 | CC1CC(C)CN(S(=O)(=O)c2cccc(C(=O)N3CCN(c4ccc(F)cc4)CC3)c2)C1 (stereo not drawn) | -0.73% (inactive) | 
57 | CC(C)NC(=O)C1CCN(C(=O)N(C)C)CC1 | 0.71% (inactive) | 
58 | O=C(O)c1ccc(NC(=S)NC(=O)c2ccc(-c3ccc(Br)cc3)o2)cc1 | -8.03% (inactive) | 
59 | Cc1c(NC(=S)NC(=O)c2ccc(-c3ccc(Cl)cc3)o2)cccc1C(=O)O | 8.19% (inactive) | 
60 | O=Nc1c(-c2ccccc2)n(O)[n+]([O-])c1-c1ccccc1 | -16.7% (inactive) | 
61 | COc1cccc(CN2CC(C(=O)NCCN3CCOC3=O)CCC2=O)c1 (stereo not drawn) | -9.76% (inactive) | 
62 | COC(=O)C1=CN(c2ccc(OC)cc2)C=C(C(=O)OC)C1c1ccc([N+](=O)[O-])cc1 | -9.75% (inactive) | 
63 | Cc1ccc(Cn2nnc(C(=O)Nc3cccc(C)c3C)c2N)cc1 | -0.68% (inactive) | 
64 | Cc1cccc(S(=O)(=O)Nc2ccc(-n3c(C)nc4ccccc4c3=O)cc2)c1 | -5.8% (inactive) | 
65 | C=CCOc1ccc(Oc2cc(C)nc(SC)n2)nn1 | -6.11% (inactive) | 
66 | COc1nc(SC)nc(Cl)c1Cc1ccc(OC(C)C)cc1 | -6.55% (inactive) | 
67 | CSc1nc(O)c(C(c2ccc(C)cc2)c2c(O)nc(SC)[nH]c2=O)c(=O)[nH]1 | 5.27% (inactive) | 4.26%
68 | C=CCOc1ccc(S(C)(=O)=O)cc1 | 1.32% (inactive) | 
69 | CSc1nc(O)c(C(c2ccccc2)c2c(O)nc(SC)[nH]c2=O)c(=O)[nH]1 | -1.55% (inactive) | 

Row | SMILES | inhibition | inhibition [1]
70 | CSc1nc(Cl)c(Cc2ccc(OC(C)C)cc2)c(N(C)C)n1 | -2.55% (inactive) | 
71 | CN1CCN(C(=O)/C(=C/c2cn(S(=O)(=O)N(C)C)c3ccccc23)NC(=O)c2ccccc2F)CC1 | -5.9% (inactive) | 
72 | CCC(C(=O)Nc1cccnc1)n1c(=O)[nH]c2ccccc2c1=O (stereo not drawn) | -5.9% (inactive) | 
73 | Cc1ccc(NC(=O)C2CCCN(C(=O)Nc3ccc(F)cc3)C2)cc1 (stereo not drawn) | -4.13% (inactive) | 
74 | Cc1cc(=O)[nH]c(-c2cccs2)n1 | 10.8% (inactive) | 
75 | CC[C@H](C)Cc1cn([C@@H](CCCN=C(NC(=O)OC(C)(C)C)NC(=O)OC(C)(C)C)C(=O)NCCCCCCCCCCC(=O)N2CCN(C(=O)OC(C)(C)C)CC2)nn1 | -0.83% (inactive) | 
76 | Cc1csc(N(C(=O)c2cccc(S(=O)(=O)N(C)C)c2)c2ccccc2)n1 | -1.38% (inactive) | 
77 | CCC(C(=O)OCC(=O)Nc1ccc2[nH]c(=O)[nH]c2c1)c1ccccc1 (stereo not drawn) | 2.16% (inactive) | 
78 | COc1ccc(N(CC(=O)NCCSCc2ccco2)S(=O)(=O)c2ccccc2)cc1 | -3.68% (inactive) | 
79 | Fc1cccc(/C=N/Nc2nccnc2Cl)c1 | -2.31% (inactive) | 
80 | Cc1ccc([C@H]2C(C(=O)O)=CC[C@@H](c3ccc(C)cc3)N2S(=O)(=O)c2ccccc2C)cc1 | 13.7% (inactive) | 
81 | Cc1ccccc1S(=O)(=O)N1[C@@H](c2ccccc2)C(C(=O)O)=CC[C@H]1c1ccc(Cl)cc1 | 12.8% (inactive) | 
82 | Cc1ccccc1S(=O)(=O)N1[C@@H](c2ccc(Cl)cc2)C(C(=O)O)=CC[C@H]1c1ccc(Cl)cc1 | 23.8% (inactive) | 2.15%
83 | Cc1ccc([C@@H]2CC=C(C(=O)O)[C@H](c3ccccc3)N2S(=O)(=O)c2ccccc2C)cc1 | 11.1% (inactive) | 
84 | COc1cccc(NC(=O)c2ccc(N3C(=O)C4CC=CCC4C3=O)cc2)c1 (stereo not drawn) | 0.77% (inactive) | 
85 | CN(C)C(CNC(=O)C1CCN(S(=O)(=O)c2cccc(C(F)(F)F)c2)CC1)c1ccccc1 (stereo not drawn) | 0% (inactive) | 
86 | O=C(COc1ccc(F)c(Cl)c1)Nc1ccc(N2CCOCC2)cc1 | -11.9% (inactive) | 
87 | O=C(O)C(Cc1ccc(O)cc1)N1C(=O)c2ccccc2C1=O (stereo not drawn) | -2.65% (inactive) | 
88 | Cc1c(N2C(=O)/C(=C3\C(=O)N(CC(=O)O)c4ccccc43)SC2=S)c(=O)n(-c2ccccc2)n1C | 36.3% (inactive) | 
89 | CCCC(C(=O)O)N1C(=O)/C(=C/c2cccn2C)SC1=S (stereo not drawn) | -53.1% (inactive) | 
90 | CN1C(=O)/C(=C2\SC(=S)N(C(CCC(=O)O)C(=O)O)C2=O)c2ccccc21 (stereo not drawn) | 8.73% (inactive) | 
